# Screens from PubChem.
# A selection: hits, their analogues and other compounds. The true share with any hit is near 2.5%.
# CRFBP-R2 agonist: agonists of human CRF-binding protein/CRF-R2 receptor complex; activation, % at 13.2 µM; HEK293 CRF-R2/CRF-BP, calcium dye fluorescence (FLIPR); percent of saturating CRF peptide response; 350,000 tested, 0.46% active;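 active means activation of at least 50%, plus an integration ratio under a set limit after plate pattern correction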;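 further: plate controls were neutral control wells without compound for no effect and CRF at EC100 for full effect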
# Cardio protect: myocardial damage modulation in H9c2 cells; H9c2 cardiomyocytes, H2O2 injury protection, ATPLite, 2 h; 360,000 tested, 0.63% active; protection from H2O2 cell death, % at 20 µM;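 active means compounds giving at least 50% protection of heart cells from peroxide-induced death in the single-dose screen, raw or plate-pattern-corrected value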;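 further: 0% = DMSO wells with peroxide and 100% = DMSO wells without peroxide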
# SKN-1 block: blocks SKN-1 activity in C. elegans. C. elegans VP596 Pgst-4::GFP/RFP ratio, acrylamide-induced, 24 h. inhibition, % at 21.8 µM. 360,000 tested, 0.49% active;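 active means interference check ratio from 0.5 to 1.5 plus GFP to RFP signal ratio inhibition reaching or exceeding a fixed threshold, cut at about 30% in these data, passing the limit was not always enough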
# iPSC survival up: increases survival of single human iPS cells; hiPSC single-cell survival, ATPlite luminescence; 100% = ROCK inhibitor wells, 0% = DMSO; survival enhancement, % at 20 µM; 360,000 tested, 0.044% active; AID 602274; in the data active means survival enhancement above about 18%;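 further: cells exposed to compounds for 16 hours before the ATP read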
# H9c2 TAG inh: inhibitors of triacylglycerol accumulation. H9c2 cells, Nile Red lipid (TAG) fluorescence; cells loaded with 200 µM oleic acid. inhibition, % at 12.5 µM. 230,000 tested, 0.66% active. AID 651582;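 active means pattern-corrected inhibition of lipid staining of at least 50% with the nuclear-stain viability signal not falling by more than 50%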;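 further: 0% = DMSO wells and 100% = triacsin C control wells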
# CRFBP-R2 block: CRF-BP/CRF-R2 complex antagonism | inhibition, % at 11.8 µM | 350,000 tested, 0.59% active | AID 588475 | HEK293 CRF-R2/CRF-BP, CRF-induced calcium fluorescence;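 active means inhibition of the ligand-induced calcium signal above about 50% at the single tested concentration, limit read from the data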
# TAG conf: confirmation of triacylglycerol accumulation inhibitors. H9c2 lipid accumulation, Nile Red fluorescence; cells loaded with 200 µM oleic acid. 990 tested, 71% active. inhibition, % at 12.5 µM. shares compounds with H9c2 TAG inh;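 active means mean inhibition across replicates of 40% or more; inactive means mean inhibition below 40%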;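 further: plate controls were DMSO only wells for no effect and Triacsin C treated wells for full effect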
# An asterisk follows results filed as active; . = no result given.
SMILES,CRFBP-R2 agonist,Cardio protect,SKN-1 block,iPSC survival up,H9c2 TAG inh,CRFBP-R2 block,TAG conf
COc1ccc(CN(C(=O)c2cccc(OC)c2)C2CCS(=O)(=O)C2)cc1 (stereo not drawn),-1.3,2.7,7.2,-0.2,-8.8,-6.1,.
Cc1cnc(C(=O)NC2CC(C)(C)Cc3c2cnn3-c2cccc(F)c2)cn1 (stereo not drawn),0.8,-1.6,3.7,0.0,.,11.2,.
CCCCC(=NCCc1c(C)[nH]c2ccc(OC)cc12)C1=C(O)CC(c2ccccc2)CC1=O (stereo not drawn),-0.6,4.8,6.9,-0.1,61.2*,16.2,65.7*
O=C(c1ccoc1)N1CCN(c2cc(-c3cccnc3)nc3cc(-c4cccc(Cl)c4)nn23)CC1,4.2,16.8,4.0,-1.1,51.8*,15.0,41.0*
c1ccc2c(CN3CCOCC3)csc2c1,-1.4,2.1,10.0,-0.6,.,-1.4,.
O=[N+]([O-])c1ccc(Nc2nc(N3CCOCC3)nc(N3CCOCC3)n2)cc1,0.1,3.2,-2.9,-0.1,53.1*,-9.3,61.0*
COc1ccc(NC(=O)C2(C)Cc3c(-c4cccc(C(N)=O)c4)ccnc3O2)cn1 (stereo not drawn),.,14.9,0.0,-1.0,50.4*,.,55.4*
C[C@]12c3[nH]c4ccccc4c3CCN1C(=O)C(CC(=O)NCC13CC4CC(CC(C4)C1)C3)C[C@@H]2C(=O)N1CCCCC1 (stereo partly drawn),3.6,-13.2,-15.5,-2.5,83.0*,-8.9,60.5*
CCc1nc2ccc(C(=O)NCc3ccc(OC)cc3)cn2c1N(C)C(=O)Cc1ccccc1,.,0.1,1.9,-0.8,3.9,.,.
NC(=O)C1CC(=O)N(c2ccc(OCc3ccc(Cl)c(Cl)c3)cc2)C1 (stereo not drawn),-1.2,-8.8,0.1,-1.4,-19.3,17.7,.
CSc1ccc(/C=C/C(=O)c2ccc(NC(=O)Cc3ccccc3)cc2)cc1,0.8,-8.3,12.4,1.9,59.1*,-8.4,22.1
COc1cc(Br)c(/C=C/c2ccc3cccc(O)c3n2)cc1OC,-0.6,19.3,0.7,-0.6,.,6.7,.
CCCCCCCCCC(=O)N[C@@H]1c2cc(OC)c(OC)cc2C[C@H]1OCc1ccccc1,-0.6,-8.3,6.8,-2.1,1.6,-8.5,.
C[C@@]12C(=O)Nc3ccc(Br)cc3C(=O)N1[C@H]1c3cc(Cl)ccc3OC[C@@H]1[C@@H]2c1ccccc1,4.8,5.8,-4.5,4.2,52.1*,-1.4,63.7*
Nc1ccn([C@@H]2O[C@H](C(=O)N3CCN(c4ccc(Cl)cn4)CC3)[C@@H](O)[C@H]2O)c(=O)n1,.,0.7,-3.4,-1.2,.,.,.
CC(O)(c1ccc(F)c(F)c1)c1nc(-c2ccc(S(C)(=O)=O)cc2)cs1 (stereo not drawn),.,-1.4,0.1,-2.1,2.3,.,.
COc1cc(C2=NOC(C(=O)NCc3cccs3)C2)cc(OC)c1OC (stereo not drawn),-1.1,-7.3,3.1,6.2,52.2*,-2.4,62.6*
CC(C)COc1ccc(C(=O)Nc2scc(-c3ccc(Cl)cc3Cl)c2C(N)=O)cc1,4.5,-1.7,-52.7,-1.3,59.9*,6.9,39.3
O=C(NCC(c1ccc(F)cc1)N1CCOCC1)c1ccc([N+](=O)[O-])o1 (stereo not drawn),-2.3,-23.9,-22.8,-1.9,50.8*,-1.7,75.7*
Cc1cccc(C)c1NC(=O)CNC(=O)c1cn(-c2ccccc2)nc1-c1ccccc1,-0.8,-3.1,12.0,0.2,-9.7,-3.2,.
Fc1cccc(Nc2nc(-c3ccncc3)nc3ccccc23)c1,0.2,-3.9,9.8,1.2,69.1*,-25.9,63.0*
C=CC[C@@H](CC(=O)OC(C)(C)C)C(=O)OC[C@@H]1CCCN1C(=O)[C@@H](CC=C)CC(=O)N(CCO)Cc1ccccc1,0.5,4.3,-3.6,-2.0,21.8,0.3,.
COc1ccc(Oc2c(OC)cc(NCc3ccc(CN)cc3)c3ncccc23)cc1,0.5,-1.1,20.7,-1.8,12.4,10.0,.
CCOc1ccc(CCNC(=O)CCCn2nc(C)c3c(C)n(-c4ccccc4)nc3c2=O)cc1,-1.1,0.5,3.4,-0.4,.,2.7,.
Cc1ccc(S(=O)(=O)N2C[C@H]3C(=O)C[C@@H](c4ccccc4)N(S(=O)(=O)c4ccccc4[N+](=O)[O-])[C@H]3C[C@H]2c2ccccc2)cc1,.,2.8,5.9,-1.0,.,.,.
SMILES,CRFBP-R2 agonist,Cardio protect,SKN-1 block,iPSC survival up,H9c2 TAG inh,CRFBP-R2 block,TAG conf
CC[C@]12c3[nH]c4cc(-c5ccco5)ccc4c3CCN1C(=O)[C@@H](CC(=O)NC/C=C(\C)CCC=C(C)C)C[C@@H]2C(=O)N1CCN(C(=O)C2CC2)CC1,-1.2,-4.3,9.8,-0.2,30.0,-8.0,.
CCCCCNC(=O)C(C1CC1)n1c(=O)c(-c2ccccc2)nc2ccccc21 (stereo not drawn),.,.,5.9,.,.,.,.
CCC1=Nc2cc(C(=O)NCCCOC)ccc2Sc2ccccc21,-5.4,-0.8,15.1,2.6,61.0*,-19.5,44.6*
CC(C)(C)NCCC(O)c1cc(C(F)(F)F)nc2c(C(F)(F)F)cccc12 (stereo not drawn),4.9,-0.2,23.4,-2.6,65.5*,-54.2,62.7*
C[C@H](CO)N1C[C@H](C)[C@@H](CN(C)Cc2ccccc2)OCc2cnnn2CCCC1=O,0.6,22.6,0.2,-1.3,3.1,5.3,.
Cc1ccc(N2C(=O)C3CC(c4ccccc4)=C4C5C=CC(C6C(=O)N(c7ccc(C)cc7C)C(=O)C56)C4C3C2=O)c(C)c1 (stereo not drawn),1.0,-5.0,13.4,2.1,51.1*,4.9,53.2*
O=C(CSc1ccc(-c2cccc([N+](=O)[O-])c2)nn1)N1CCCC1,-2.2,-1.4,-1.3,-0.5,60.5*,-1.4,3.3
CCOc1ccccc1NC(=O)C(CC(C)C)NC(=O)C1CCCCC1 (stereo not drawn),-1.5,-1.7,0.3,-1.0,50.5*,16.3,35.2
Cc1c(C#N)c(O)n(CCO)c(=O)c1N=Nc1ccc2c(c1)COC2=O,-1.3,-12.1,47.6*,6.2,84.7*,8.7,93.5*
NC(=O)c1cccc(-c2ccnc3c2CC(C(=O)NCc2ccccc2)O3)c1 (stereo not drawn),.,13.1,-0.5,-0.1,50.2*,.,53.5*
COc1cc(OC)cc(-c2c(Sc3ccccc3)c3cc(-c4ccc(OC)c(F)c4)ccc3n2C)c1,.,.,13.8,-0.7,.,.,.
C[C@@H]1COc2cccc(N3CCSCC3)c2S(=O)(=O)N1,.,.,-24.4,-0.4,.,.,.
COc1ccc(C(C(=O)NC(C)(C)C)N(Cc2cccs2)C(=O)CCC(=O)Nc2cc(C)on2)cc1 (stereo not drawn),0.8,8.6,9.7,-4.1,69.6*,-4.2,49.0*
Cc1ccc(C(=O)O)cc1NC(=S)NC(=O)c1ccc(-c2ccc(Cl)cc2)o1,0.3,-8.9,-14.8,-0.7,7.6,1.9,.
O=C(CN(Cc1ccco1)C(=O)c1cccc(Cl)c1)Nc1c(Cl)cc(Cl)cc1Cl,-0.6,4.5,3.8,-1.7,53.3*,-9.5,38.9
